# Test results as given in publication PMC8384837, “Expanding the binding specificity for RNA recognition by a PUF domain”.
# Columns and labels:
# Assay in all cases: yeast three-hybrid, YBZ-1, SC-Leu-His + 0.5 mM 3-AT, 4 days
# Conditions in all cases: tags: N-Gal4 AD-HA kept; label: inside an RPR1-promoter hybrid RNA with tandem MS2 sites; ssRNA
# PUM1 PUF domain R2-EPW = PUM1 PUF domain R2-EPW (Homo sapiens, UniProt Q14671 828-1176, N899E;Y900P;Q903W)
# Procedure, shortened: (§1)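 Repeat regions from input (SC-Leu) and selection (SC-Leu-His + 0.5 mM 3-AT) plates were PCR-amplified and Illumina-sequenced after four days of growth. The cells were strain YBZ-1 with a LexA–MS2 coat fusion and a HIS3 reporter, co-expressing Pumilio-1 PUF domain libraries and matching RNA elements from a centromeric plasmid. The interaction score is the log change in variant frequency from input to selection, taken in log2 with a pseudocount of 1 for absent variants.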
# PUM1 PUF domain R1-RTV = PUM1 PUF domain R1-RTV (Homo sapiens, UniProt Q14671 828-1176, S863R;R864T;Q867V)
# Procedure, shortened: as §1
# PUM1 PUF domain R3-RAW = PUM1 PUF domain R3-RAW (Homo sapiens, UniProt Q14671 828-1176, C935R;R936A;Q939W)
# Procedure, shortened: as §1
# PUM1 PUF domain R6-KWT = target: T1, PUM1 PUF domain R6-KWT (Homo sapiens, UniProt Q14671 828-1176, N1043K;Y1044W;Q1047T)
# T1 sequence: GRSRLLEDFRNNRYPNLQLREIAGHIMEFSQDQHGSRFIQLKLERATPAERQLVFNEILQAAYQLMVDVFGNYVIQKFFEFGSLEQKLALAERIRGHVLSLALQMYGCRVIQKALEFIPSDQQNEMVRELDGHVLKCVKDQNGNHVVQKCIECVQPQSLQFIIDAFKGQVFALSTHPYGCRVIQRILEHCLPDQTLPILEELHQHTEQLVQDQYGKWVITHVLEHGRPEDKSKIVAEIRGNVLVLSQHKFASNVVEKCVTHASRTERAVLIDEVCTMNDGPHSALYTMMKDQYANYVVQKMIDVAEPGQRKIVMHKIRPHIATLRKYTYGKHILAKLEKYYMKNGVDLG
# Procedure, shortened: as §1
# PUM1 PUF domain R4-HNA = PUM1 PUF domain R4-HNA (Homo sapiens, UniProt Q14671 828-1176, N971H;H972N;Q975A)
# Procedure, shortened: as §1
# PUM1 PUF domain R4-PHL = PUM1 PUF domain R4-PHL (Homo sapiens, UniProt Q14671 828-1176, N971P;Q975L)
# Procedure, shortened: as §1
# PUM1 PUF domain R8-HWD = PUM1 PUF domain R8-HWD (Homo sapiens, UniProt Q14671 828-1176, N1122H;Y1123W;Q1126D)
# Procedure, shortened: as §1
# PUM1 PUF domain R8-RHS = PUM1 PUF domain R8-RHS (Homo sapiens, UniProt Q14671 828-1176, N1122R;Y1123H;Q1126S)
# Procedure, shortened: as §1
# PUM1 PUF domain R7-RVS = PUM1 PUF domain R7-RVS (Homo sapiens, UniProt Q14671 828-1176, S1079R;N1080V;E1083S)
# Procedure, shortened: as §1
sequence,measurement,setting,value
GGCUAGAACUAGUGGAUCCCCCGGCGCCCGGCGGCUCGAGCCCGGGUAAGUGUAAAGAGUCUGCAUGCCGCCGGGCGCCAUGCCUGCAGGUCGACUCUAGAAAACAUG,binding signal,PUM1 PUF domain R2-EPW,3.25 log2 enrichment (interaction score)
GGCUAGAACUAGUGGAUCCCCCGGCGCCCGGCGGCUCGAGCCCGGGUAAGUGUAAAUUGUCUGCAUGCCGCCGGGCGCCAUGCCUGCAGGUCGACUCUAGAAAACAUG,binding signal,PUM1 PUF domain R1-RTV,3.33 log2 enrichment (interaction score)
GGCUAGAACUAGUGGAUCCCCCGGCGCCCGGCGGCUCGAGCCCGGGUAAGUGUAAGUAGUCUGCAUGCCGCCGGGCGCCAUGCCUGCAGGUCGACUCUAGAAAACAUG,binding signal,PUM1 PUF domain R3-RAW,1.15 log2 enrichment (interaction score)
GGCUAGAACUAGUGGAUCCCCCGGCGCCCGGCGGCUCGAGCCCGGGUAAGUGCAAAUAGUCUGCAUGCCGCCGGGCGCCAUGCCUGCAGGUCGACUCUAGAAAACAUG,binding signal,PUM1 PUF domain R6-KWT,3.77 log2 enrichment (interaction score)
GGCUAGAACUAGUGGAUCCCCCGGCGCCCGGCGGCUCGAGCCCGGGUAAGUGUAUAUAGUCUGCAUGCCGCCGGGCGCCAUGCCUGCAGGUCGACUCUAGAAAACAUG,binding signal,PUM1 PUF domain R4-HNA,4.72 log2 enrichment (interaction score)
same,binding signal,PUM1 PUF domain R4-PHL,5.92 log2 enrichment (interaction score)
GGCUAGAACUAGUGGAUCCCCCGGCGCCCGGCGGCUCGAGCCCGGGUAAGUGUAAUUAGUCUGCAUGCCGCCGGGCGCCAUGCCUGCAGGUCGACUCUAGAAAACAUG,binding signal,PUM1 PUF domain R3-RAW,4.11 log2 enrichment (interaction score)
GGCUAGAACUAGUGGAUCCCCCGGCGCCCGGCGGCUCGAGCCCGGGUAAGCGUAAAUAGUCUGCAUGCCGCCGGGCGCCAUGCCUGCAGGUCGACUCUAGAAAACAUG,binding signal,PUM1 PUF domain R8-HWD,4.23 log2 enrichment (interaction score)
same,binding signal,PUM1 PUF domain R8-RHS,4.15 log2 enrichment (interaction score)
GGCUAGAACUAGUGGAUCCCCCGGCGCCCGGCGGCUCGAGCCCGGGUAAGUUUAAAUAGUCUGCAUGCCGCCGGGCGCCAUGCCUGCAGGUCGACUCUAGAAAACAUG,binding signal,PUM1 PUF domain R7-RVS,3.16 log2 enrichment (interaction score)
